Assay results taken from PubChem BioAssay (EPA / NIEHS).
“And” between values parts separate entries of the source, which are not always exact repeats. Identical values can stand only once. Inconclusive results are not listed. The source made the active and inactive calls. Rule for the calls: active = hit-call score of the fitted dose curve at least 0.9, where 1 is the maximum; inconclusive = response in the unintended direction; inactive = score below 0.9.

Tests used:
[1] = TOX21_p53_BLA_p2_viability: Viability Assessment in the Tox21 HCT-116 p53 Agonism Beta-lactamase Assay, Phase 2 (AID 2283591);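 note: actives lower the ATP signal meaning cytotoxicity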
Method in brief: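 HCT116 p53-bla cells, 4000/well, dosed after 5 h plating (217-fold dilution of DMSO stocks) and incubated 16 h at 37C. Viability taken as cellular ATP by CellTiter-Glo luminescence after 30 min RT; signal loss marks cytotoxicity.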

[2] = target: Cellular tumor antigen p53 (Homo sapiens) (UniProt P04637); assay: TOX21_p53_BLA_p2_ratio: Tox21 HCT-116 p53 Agonism Beta-lactamase Assay, Ratio, Phase 2 (AID 2283592)
Method in brief: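 First, HCT116 reporter cells settle for 5 h at 37C. Next, DMSO compound solutions are pinned in (217-fold dilution) and left 16 h. Finally, CCF4-AM substrate is loaded 2 h at room temperature and the 460/530 nm ratio read.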

[3] = TOX21_p53_BLA_p3_viability: Viability Assessment in the Tox21 HCT-116 p53 Agonism Beta-lactamase Assay, Phase 3 (AID 2283593);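 note: cells exposed to compound for 16 h before reading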
Method in brief: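 HCT116 cells, 4000/well, dosed 5 h after plating by pin transfer (217-fold dilution from DMSO stock) and incubated 16 h at 37C, 5% CO2. Viability read as ATP luminescence with CellTiter-Glo after 30 min at room temperature.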

[4] = target: Cellular tumor antigen p53 (Homo sapiens) (UniProt P04637); assay: TOX21_p53_BLA_p3_ratio: Tox21 HCT-116 p53 Agonism Beta-lactamase Assay, Ratio, Phase 3 (AID 2283596)
Method in brief: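 Cells were seeded at 4000/well, rested 5 h at 37C, then dosed with DMSO compound solutions (217-fold dilution) for 16 h. CCF4-AM substrate was loaded for 2 h at room temperature, and the 460/530 nm emission ratio was fitted for gain of signal versus DMSO.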

[5] = TOX21_p53_BLA_p4_viability: Viability Assessment in the Tox21 HCT-116 p53 Agonism Beta-lactamase Assay, Phase 4 (AID 2283597);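 note: hits lower the luminescence signal meaning cytotoxicity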
Method in brief: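 4000 HCT116 cells per well; 5 h attachment; compounds from DMSO, 217-fold dilution; 16 h at 37C. Then CCF4-AM, 2 h RT, followed by CellTiter-Glo, 30 min RT, luminescence. Decrease = cytotoxicity.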

[6] = target: Cellular tumor antigen p53 (Homo sapiens) (UniProt P04637); assay: TOX21_p53_BLA_p5_ratio: Tox21 HCT-116 p53 Agonism Beta-lactamase Assay, Ratio, Phase 5 (AID 2283599)
Method in brief: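 HCT-116 p53-bla cells (4000/well) plated 5 h, dosed with compound (217-fold DMSO dilution) for 16 h at 37 C; CCF4-AM substrate 2 h at room temperature. Activity is the 460/530 nm emission ratio (405 nm excitation), fitted in gain-of-signal direction versus DMSO.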

[7] = TOX21_p53_BLA_p5_viability: Viability Assessment in the Tox21 HCT-116 p53 Agonism Beta-lactamase Assay, Phase 5 (AID 2283600)
Method in brief: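 Decreased CellTiter-Glo luminescence denotes lost viability. Exposure: 16 h at 37C, 5% CO2, with compounds from DMSO stocks diluted 217-fold in wells of 4000 cells.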

[8] = target: Cellular tumor antigen p53 (Homo sapiens) (UniProt P04637); assay: TOX21_p53_BLA_p4_ratio: Tox21 HCT-116 p53 Agonism Beta-lactamase Assay, Ratio, Phase 4 (AID 2283601)
Method in brief: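 HCT-116 p53 beta-lactamase reporter cells (4000/well) preincubated 5 h, then compound (217-fold dilution of DMSO stock) for 16 h at 37C. CCF4-AM substrate added 2 h at room temperature; 460/530 nm emission ratio fitted upward versus DMSO.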

Measured: AC50

Chain of Cellular tumor antigen p53 (Homo sapiens) (P04637 whole entry, looked up): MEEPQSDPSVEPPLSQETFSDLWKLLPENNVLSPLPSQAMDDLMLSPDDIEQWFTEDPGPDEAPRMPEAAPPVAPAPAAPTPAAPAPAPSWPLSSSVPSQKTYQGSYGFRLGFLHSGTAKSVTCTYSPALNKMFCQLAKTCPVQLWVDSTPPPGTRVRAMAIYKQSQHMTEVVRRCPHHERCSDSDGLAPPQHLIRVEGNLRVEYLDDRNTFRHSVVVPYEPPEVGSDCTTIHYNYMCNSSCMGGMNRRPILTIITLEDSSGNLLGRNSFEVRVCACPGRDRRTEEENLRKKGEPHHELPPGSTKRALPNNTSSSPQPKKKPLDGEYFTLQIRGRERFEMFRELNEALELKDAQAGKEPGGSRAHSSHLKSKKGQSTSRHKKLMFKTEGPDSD

CCCCCCCCCCCCCCCCC(C(=O)O)C(O)(CC(=O)O)C(=O)O (stereo unspecified)
active: [3] 42.3 µM | [4] 41.2 µM | [6] 38.7 µM | [7] 34.3 µM
inactive: [1] | [2] | [5] | [8]

NC(=O)C(=O)NN=Cc1ccc([N+](=O)[O-])o1
active: [2] 39.8 µM | [5] 42.3 µM | [6] 37.1 µM | [8] 41.8 µM
inactive: [1] | [3] | [4] | [7]

O=C1c2ccccc2C(=O)C1(O)O
active: [1] 88.5 µM | [2] 31.8 µM | [3] 63.8 µM | [4] 22.8 µM | [5] 60.2 µM | [6] 29 µM | [8] 36.3 µM
inactive: [7]

O=C(O)c1cc(-c2ccccc2)nc2ccccc12
inactive: all assays above

CC(=O)OC(OC(C)=O)c1ccc([N+](=O)[O-])o1
active: [1] 74.3 µM | [3] 74.1 µM | [5] 74.8 µM | [7] 88 µM
inactive: all other assays above

CNCCCC1c2ccccc2C=Cc2ccccc21
inactive: all assays above

Clc1cc(Cl)c(OCC#CI)cc1Cl
active: [2] 33.7 µM | [5] 23 µM | [6] 39.7 µM
inactive: all other assays above

CCCCCCCC(=O)CC[C@@H]1[C@@H](C/C=C\CCCC(=O)OC(C)C)[C@@H](O)C[C@H]1O
inactive: [4]
active: [1] 36.2 µM | [2] 43.7 µM | [3] 43.7 µM | [5] 23 µM | [6] 43 µM | [7] 41.9 µM | [8] 43.6 µM

Cc1ccc(-n2nc(C(C)(C)C)cc2NC(=O)Nc2ccc(OCCN3CCOCC3)c3ccccc23)cc1
inactive: all assays above

C=C1/C(=C\C=C2/CCC[C@]3(C)[C@@H]([C@H](C)CCCC(C)C)CC[C@@H]23)C[C@@H](O)C[C@@H]1O
active: [2] 20.7 µM | [3] 37.1 µM | [4] 40 µM
inactive: all other assays above

CC(NCCC(c1ccccc1)c1ccccc1)c1ccccc1 (stereo unspecified)
active: [1] 26.6 µM | [2] 33.9 µM | [5] 32.5 µM | [6] 35.8 µM | [8] 39.4 µM
inactive: [3] | [4] | [7]

CCCCCCCCS(=O)C(C)Cc1ccc2c(c1)OCO2 (stereo unspecified)
inactive: [3]
active: [1] 78.9 µM | [2] 39.3 µM | [4] 90.9 µM | [5] 74.7 µM | [6] 86.8 µM | [7] 58.2 µM | [8] 88.7 µM

OC1(c2ccc(Cl)c(C(F)(F)F)c2)CCN(CCCC(c2ccc(F)cc2)c2ccc(F)cc2)CC1
active: [1] 12.8 µM | [2] 19.6 µM | [3] 30.7 µM | [4] 40.1 µM | [5] 20 µM | [6] 43.2 µM | [7] 37.6 µM | [8] 34.1 µM

C[C@H]1O[C@@H](n2cc(F)c(=O)[nH]c2=O)[C@H](O)[C@@H]1O
inactive: [5] | [7]
active: [1] 17.9 µM | [2] 23 µM | [3] 15.5 µM | [4] 20.7 µM | [6] 24.4 µM | [8] 27.5 µM

CC1=C(/C=C/C(C)=C/C=C/C(C)=C/C=O)C(C)(C)CCC1
active: [1] 28.7 µM | [3] 36.6 µM | [4] 66.6 µM | [5] 67 µM | [6] 49.1 µM | [7] 34.9 µM | [8] 85.6 µM
inactive: [2]

CSc1ccc(/C=C2/C(C)=C(CC(=O)O)c3cc(F)ccc32)cc1
inactive: [2] | [4] | [8]
active: [1] 22.4 µM | [3] 41.1 µM | [5] 23.1 µM | [6] 19.7 µM | [7] 36.4 µM

CC(=C(CCO)SSC(CCO)=C(C)N(C=O)Cc1cnc(C)nc1N)N(C=O)Cc1cnc(C)nc1N
inactive: all assays above

c1ccc2c(CC3=NCCN3)cccc2c1
inactive: all assays above

O=C1NCN(c2ccccc2)C12CCN(CCCC(c1ccc(F)cc1)c1ccc(F)cc1)CC2
active: [1] 37.3 µM | [2] 39.1 µM | [3] 35.9 µM | [4] 42.2 µM | [5] 23 µM | [6] 45 µM | [7] 35.1 µM | [8] 26.7 µM

CCn1cc(C(=O)O)c(=O)c2cc(F)c(N3CCNC(C)C3)c(F)c21 (stereo unspecified)
inactive: all assays above

CCN1/C(=C/C=C/c2sc3ccccc3[n+]2CC)Sc2ccccc21
active: [2] 9.06 µM | [3] 4.58 µM | [4] 23.5 µM | [5] 20 µM | [6] 11.5 µM | [8] 12.9 µM
inactive: [1] | [7]

O=C(Nc1ccc(S(=O)(=O)N2CCOCC2)cc1)c1cc(Cl)ccc1NS(=O)(=O)c1ccc(Cl)s1
active: [5] 22 µM | [6] 21.7 µM | [8] 36.5 µM
inactive: all other assays above

Cc1c(C)n(Cc2ccccc2)c2ccc(C(=O)OCCN(C)C)cc12
active: [5] 18.3 µM
inactive: all other assays above

CCN(CC)CCOc1ccc(Cc2ccccc2)cc1
active: [1] 42.2 µM | [5] 33.8 µM
inactive: all other assays above

CN1CCN(CCCN2c3ccccc3Sc3ccc(Cl)cc32)CC1
active: [1] 33.8 µM | [2] 43.7 µM | [3] 34.7 µM | [5] 38.3 µM | [6] 43.3 µM | [7] 34.4 µM | [8] 43.7 µM
inactive: [4]

SC1CCCCC1
inactive: all assays above

C[C@]12O[C@H](C[C@]1(O)CO)n1c3ccccc3c3c4c(c5c6ccccc6n2c5c31)CNC4=O
active: [1] 1.06 µM | [2] 0.0434 µM | [3] 1.13 µM | [4] 0.0715 µM | [5] 2.24 µM | [6] 0.0787 µM | [8] 0.0528 µM
inactive: [7]

CC(C)Oc1ccc2c(=O)c(-c3ccccc3)coc2c1
inactive: all assays above

Cc1cccc(N(C)C(=S)Oc2ccc3c(c2)CCC3)c1
inactive: all assays above

CC(=O)Oc1ccc(C2(c3ccc(OC(C)=O)cc3)C(=O)Nc3ccccc32)cc1
active: [1] 781 nM and 543 nM | [2] 540 nM and 368 nM | [3] 633 nM and 692 nM | [4] 641 nM and 515 nM | [5] 580 nM and 459 nM | [6] 663 nM and 407 nM | [8] 555 nM and 464 nM
inactive: [7]

Cc1cc(O)c(C(C)(C)C)cc1Sc1cc(C(C)(C)C)c(O)cc1C
active: [1] 13.2 µM | [2] 37.9 µM | [3] 20 µM | [4] 33.4 µM | [5] 14.3 µM | [6] 40.9 µM | [7] 18.1 µM | [8] 31.5 µM

CC[C@H]1OC(=O)[C@H](C)C(=O)[C@H](C)[C@@H](O[C@@H]2O[C@H](C)C[C@H](N(C)C)[C@H]2O)[C@](C)(OC)C[C@@H](C)C(=O)[C@H](C)[C@H]2N(CCCCn3cnc(-c4cccnc4)c3)C(=O)O[C@]12C
inactive: all assays above

CCOC(=O)/C=C(C)/C=C/C=C(C)/C=C/c1c(C)cc(OC)c(C)c1C
inactive: all assays above

CC(C)(C)OC(=O)N1C[C@@H](F)C[C@H]1C(=O)O
inactive: all assays above

O=C(O)c1ccccc1[N+](=O)[O-]
active: [2] 73.7 µM | [6] 86.4 µM
inactive: all other assays above

CCN(CC)CCOc1ccc(-c2nc3cc(Cl)ccc3s2)cc1
active: [1] 44.8 µM | [5] 36.3 µM
inactive: all other assays above

Nc1ccc(C(=O)Oc2ccccc2)c(O)c1
inactive: all assays above
